Source: PubChem BioAssay (National Center for Advancing Translational Sciences (NCATS))
Six1-Eya2 inh = blocks human Six1 binding to Eya2 | activity change, % (no concentration beside the values) | actives 0.56% (n = 360,000) | Q15475+O00167 | AlphaScreen GST-Six1/His-Eya2 binding, biochemical; active compounds read low; in the data active = activity change below about -65%; inconclusive = mostly about -30% to -63%
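AlphaScreen luminescence read after one hour at 37 °C in darkness. Pin-transferred compounds met GST-Six1 and His-Eya2 protein (5X stock 250 nM/500 nM) plus glutathione donor and Ni-chelate acceptor beads (5X, 50 ug/mL).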
L3MBTL1 inh = L3MBTL1 (human) inhibition; actives 0.66% (n = 230,000); Potency, µM (doses to about 57.1 µM), usual class: inhibitors; Q9Y468; AID 485360; AlphaScreen L3MBTL1–H3K9me1 peptide binding; note: nearly all actives have a fitted effect of over 60% in size
Target sequence (Q9Y468 whole entry, looked up): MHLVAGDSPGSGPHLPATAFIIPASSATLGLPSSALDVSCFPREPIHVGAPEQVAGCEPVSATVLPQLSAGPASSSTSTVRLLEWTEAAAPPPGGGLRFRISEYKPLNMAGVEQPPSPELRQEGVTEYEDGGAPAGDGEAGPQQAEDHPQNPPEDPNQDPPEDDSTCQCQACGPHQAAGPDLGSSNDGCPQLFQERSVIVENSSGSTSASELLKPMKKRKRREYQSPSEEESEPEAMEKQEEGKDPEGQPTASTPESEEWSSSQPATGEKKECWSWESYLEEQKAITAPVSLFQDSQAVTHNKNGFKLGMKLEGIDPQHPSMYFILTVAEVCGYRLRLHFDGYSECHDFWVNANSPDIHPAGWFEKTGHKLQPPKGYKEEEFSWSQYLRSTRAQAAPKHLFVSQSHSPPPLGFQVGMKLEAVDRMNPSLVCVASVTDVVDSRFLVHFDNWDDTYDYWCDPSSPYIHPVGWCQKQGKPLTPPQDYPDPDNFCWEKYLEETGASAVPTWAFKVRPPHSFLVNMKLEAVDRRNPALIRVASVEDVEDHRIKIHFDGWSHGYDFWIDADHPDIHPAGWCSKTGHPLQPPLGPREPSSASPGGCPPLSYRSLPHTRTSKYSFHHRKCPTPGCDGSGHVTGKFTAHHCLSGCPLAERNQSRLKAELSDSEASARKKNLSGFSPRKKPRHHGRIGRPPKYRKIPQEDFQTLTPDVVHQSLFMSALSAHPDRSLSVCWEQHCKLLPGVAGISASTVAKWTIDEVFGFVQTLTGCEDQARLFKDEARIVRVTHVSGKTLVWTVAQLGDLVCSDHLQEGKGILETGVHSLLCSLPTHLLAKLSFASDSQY
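AlphaScreen proximity signal between nickel-chelate acceptor and streptavidin donor beads (final 10 ug/mL) reports binding of 50 nM L3MBTL1 to 75 nM biotin-H3 K9me1 peptide; complex incubated with compounds 30 min at room temperature; cefsulodin titration as control.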
USP2a block = blocks human ubiquitin-specific protease USP2a; O75604; USP2 core, Ub-CHOP2 coupled fluorogenic reporter, 485/531; Potency, µM (top dose mostly 38.3 µM), most hits filed as inhibitors; actives 0.01% (n = 330,000); AID 463254
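Deubiquitinase activity read as fluorescence (485/531 nm) after Ub-CHOP2 cleavage activates the enterokinase reporter on its substrate; USP2 core 10nM, Ub-CHOP2 and substrate 25nM each, 30min compound preincubation then 60min RT; data normalized to NEM, curves fitted.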
Eya2 phos inh = blocks the phosphatase activity of human Eya2; O00167; recombinant Eya2, OMFP fluorescence dephosphorylation (OMFP is methylfluorescein phosphate); Potency, µM (series often up to 76.9 µM), most hits filed as inhibitors; actives 0.006% (n = 330,000); AID 488837
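Eya2 protein (added as 0.2 uM solution) was preincubated with compound for 10 min at ambient temperature in 50 mM HEPES pH 7.5, 50 mM NaCl, 5 uM MgCl2, 0.05% BSA, 1 mM DTT. OMFP (added at 50 uM) then reacted 10 min; fluorescence read at 485/525 nm.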
uPA surface inh = inhibitors of cell surface uPA generation; AID 540303; cell surface uPA generation assay, qHTS; actives 0.31% (n = 330,000); Potency, µM (doses to about 38.3 µM), most hits filed as inhibitors; active = well fitted inhibition curve with a large enough effect; inconclusive = small, poorly fitted or top-dose-only effect; inactive = no such curve, though single readings can be large or run the other way; tested in mouse RAW 264.7 cells; note: nearly all actives have a fitted effect of over 55% in size
CtBP-E1A blk = inhibitors of CtBP/E1A interaction | AlphaScreen GST-E1A/His-CtBP binding, 1536-well; active compounds read low | activity change, % (concentration not given with the values) | actives 0.49% (n = 340,000) | AID 651724; in the data active = activity change below about -65%; inconclusive = mostly about -30% to -63%
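Protein mix (5X: 125 nM each GST-E1A, His-CtBP) was incubated with pinned compound 2 h at 37 deg C in dark, in 50 mM Tris pH 8.0 buffer with 300 mM NaCl. Glutathione donor and nickel acceptor beads followed; AlphaScreen signal read after 1 h.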
Numbers stand for hits; [ ] = dose if it differs, or a comment. An excerpt weighted towards active compounds, which were near 1.2% of everything screened. Unless noted, calls come from the whole dose curve; as a rule, active = well fitted curve in the direction sought with a large enough effect; inconclusive = small, poorly fitted or top-dose-only effect, or another doubt; inactive = no such curve, though single readings can be large; an effect the other way counts as inactive or inconclusive.

O=C(CSCC(=O)Nc1ccccc1)N/N=C/c1c(O)ccc2ccccc12 was read as Six1-Eya2 inh inconclusive, L3MBTL1 inh inactive, USP2a block inactive, Eya2 phos inh inactive and CtBP-E1A blk -72.
Screening O=C(/C=C/c1ccco1)Oc1cccc2cccnc12 returned Six1-Eya2 inh -79, L3MBTL1 inh inactive, USP2a block inactive, Eya2 phos inh inactive, uPA surface inh inactive and CtBP-E1A blk inactive.
Cc1cc(/C=N/NC(N)=S)c(O)c(/C=N/NC(N)=S)c1 was read as Six1-Eya2 inh -87, L3MBTL1 inh inconclusive, USP2a block inconclusive, Eya2 phos inh inactive, uPA surface inh inactive and CtBP-E1A blk -92.
For C[n+]1ccc(CC2C(=[N+]([O-])[O-])C=Nc3ncnn32)cc1 (centres undefined) the results were Six1-Eya2 inh inactive, L3MBTL1 inh inactive, USP2a block inactive, Eya2 phos inh inactive and uPA surface inh inactive.
Screening CCOC(=O)c1sc(NC(=O)C(CC)Sc2nnc3c4ccccc4n(C(C)C)c3n2)nc1C (centres undefined) returned Six1-Eya2 inh inactive, USP2a block inactive, Eya2 phos inh inactive, uPA surface inh inactive and CtBP-E1A blk inactive.
O=S(=O)(O)c1ccc(O)c2cc(Nc3ccccc3)ccc12 was read as Six1-Eya2 inh -73, uPA surface inh inactive and CtBP-E1A blk inactive.
`O=C(Nc1cc(Br)ccc1O)C1CC(c2c(F)cccc2Cl)=NO1` (centres undefined) gave Six1-Eya2 inh inactive, L3MBTL1 inh inactive, USP2a block inactive, Eya2 phos inh inactive, uPA surface inh 8.9µM and CtBP-E1A blk inactive.
Screening CC(C)CCC(CCN1CCOCC1)c1ccc2c(c1)OCO2 (centres undefined) returned Six1-Eya2 inh inactive, L3MBTL1 inh inactive, USP2a block inactive, Eya2 phos inh inactive and CtBP-E1A blk inactive.
For Cc1cccc2sc(NC(=O)C3CCCO3)nc12 (centres undefined) the results were Six1-Eya2 inh inactive, L3MBTL1 inh inactive, USP2a block inactive, Eya2 phos inh inactive, uPA surface inh inactive and CtBP-E1A blk inactive.
Screening COc1ccccc1NS(=O)(=O)c1cc(C(=O)N2CCN(C/C=C/c3ccccc3)CC2)ccc1C returned Six1-Eya2 inh inactive, USP2a block inactive, Eya2 phos inh inactive, uPA surface inh 4µM and CtBP-E1A blk inactive.
`COc1ccc(CN2CCS(=O)(=O)CC2)cc1OC` gave Six1-Eya2 inh inactive, L3MBTL1 inh inactive, USP2a block inactive, Eya2 phos inh inactive, uPA surface inh inactive and CtBP-E1A blk inactive.
`Cc1ccc(C(=O)Nc2cccc(NC(=O)c3cccs3)c2)c(C)c1` gave Six1-Eya2 inh inactive, L3MBTL1 inh inactive, USP2a block inactive, Eya2 phos inh inactive and uPA surface inh 13µM.
Cc1ccc(C(=O)Oc2ccc(C(=O)COC(=O)C3CC(=O)N(Cc4ccco4)C3)cc2)cc1 (centres undefined) was read as Six1-Eya2 inh -84.9, L3MBTL1 inh inconclusive, USP2a block inactive, Eya2 phos inh inactive, uPA surface inh inactive and CtBP-E1A blk inconclusive.
`C[C@@H]1CN([C@@H](C)CO)C(=O)CCCn2nncc2CO[C@H]1CN(C)Cc1ccncc1` gave Six1-Eya2 inh inactive and CtBP-E1A blk inactive.
`Cc1ccc(C)c(Sc2ccc(NC(=O)CCl)cc2)c1` gave Six1-Eya2 inh inactive, L3MBTL1 inh inactive, USP2a block inactive, Eya2 phos inh inactive, uPA surface inh inconclusive and CtBP-E1A blk inactive.
`Cc1ccc(NC2=C(N3CCOCC3)C(=O)c3ccccc3C2=O)cc1` gave Six1-Eya2 inh -89, L3MBTL1 inh inconclusive, USP2a block inactive, Eya2 phos inh inactive, uPA surface inh inconclusive and CtBP-E1A blk -92.
O=C(N/N=C/c1cn(Cc2cccc(F)c2)c2ccccc12)c1cc(O)cc(O)c1 was read as Six1-Eya2 inh -75.1, USP2a block inactive, Eya2 phos inh inactive, uPA surface inh inactive and CtBP-E1A blk -72.5.
`Cc1ccc(N/N=C(/Sc2nnnn2-c2ccccc2)C(=O)c2ccccc2)cc1` gave Six1-Eya2 inh -78, L3MBTL1 inh inactive, USP2a block inactive, Eya2 phos inh inactive, uPA surface inh inactive and CtBP-E1A blk inconclusive.
`Cc1cc(=O)n2[nH]c(-c3ccsc3-n3c(C)ccc3C)cc2n1` gave Six1-Eya2 inh inactive, USP2a block inactive, Eya2 phos inh inactive, uPA surface inh inactive and CtBP-E1A blk inactive.
O=C(/C=C\c1ccco1)Oc1cccc2cccnc12 was read as Six1-Eya2 inh -76, USP2a block inactive, Eya2 phos inh inactive, uPA surface inh inactive and CtBP-E1A blk -74.
`COc1cc(/C=N/NC(=O)CN(Cc2ccccc2)S(=O)(=O)c2ccc3c(c2)OCCO3)ccc1O` gave Six1-Eya2 inh -82, L3MBTL1 inh inactive, USP2a block inactive, Eya2 phos inh inactive, uPA surface inh inactive and CtBP-E1A blk inactive.
CCCCn1c(N)c(N(CCC(C)C)C(=O)C2CC(=O)N(c3ccc(OC)cc3OC)C2)c(=O)[nH]c1=O (centres undefined) was read as Six1-Eya2 inh inactive, L3MBTL1 inh inactive, USP2a block inactive, Eya2 phos inh inactive, uPA surface inh inactive and CtBP-E1A blk inactive.
For O=C(NNC(=S)NCc1ccc(Cl)cc1)c1ccc(Br)o1 the results were Six1-Eya2 inh inactive, L3MBTL1 inh inactive, USP2a block inactive, Eya2 phos inh inactive and uPA surface inh inactive.
For CC(C)C1OC(CCc2ccccc2)Cc2[nH][nH]c(=O)c21 (centres undefined) the results were Six1-Eya2 inh inactive and CtBP-E1A blk inactive.
COc1ccccc1CNc1nc(NCc2ccc3occc3c2)c2sccc2n1 was read as Six1-Eya2 inh inactive and CtBP-E1A blk inactive.
`Cc1ccc(-c2nnc(SCC(=O)Nc3ccccc3F)o2)cc1` gave Six1-Eya2 inh inactive, L3MBTL1 inh inactive, USP2a block inactive, Eya2 phos inh inactive, uPA surface inh 8.91µM and CtBP-E1A blk inactive.
Fc1cccc(CSc2ccc3nnc(-c4cccnc4)n3n2)c1 was read as Six1-Eya2 inh -67, USP2a block inactive, Eya2 phos inh inactive, uPA surface inh inactive and CtBP-E1A blk inconclusive.
`Cc1cccc(CC(=O)NCCN2CCCCC2)c1` gave Six1-Eya2 inh inactive, L3MBTL1 inh inactive, USP2a block inactive, Eya2 phos inh inactive, uPA surface inh inactive and CtBP-E1A blk inactive.
`COc1cc(/C=N/NC(=O)CN(Cc2ccco2)S(=O)(=O)c2ccccc2)ccc1O` gave Six1-Eya2 inh -82, L3MBTL1 inh inactive, USP2a block inactive, Eya2 phos inh inactive, uPA surface inh inactive and CtBP-E1A blk -92.
For O=C(Nc1cccc(C(F)(F)F)c1)Oc1ccc(Cl)c2cccnc12 the results were Six1-Eya2 inh -70, L3MBTL1 inh 25µM, USP2a block inactive, Eya2 phos inh inactive, uPA surface inh inactive and CtBP-E1A blk -96.
`O=C(NCC(c1ccco1)N1CCc2ccccc21)c1ccccc1F` (centres undefined) gave Six1-Eya2 inh inactive, L3MBTL1 inh inactive, USP2a block inactive, Eya2 phos inh inactive, uPA surface inh inactive and CtBP-E1A blk inactive.
Screening O=C(CCCC(=O)Nc1cccc(Br)c1)N/N=C/c1cc([N+](=O)[O-])ccc1O returned Six1-Eya2 inh -67, USP2a block inactive, Eya2 phos inh inactive, uPA surface inh inactive and CtBP-E1A blk -82.
